According to PubChem BioAssay AID1159580 (chemical genetic matrix, 2015):
In all, about 5,500 compounds went through this assay and about 2,000 (36%) were called active. Not shown: some 18% with an inconclusive outcome. Cut-off read from the data, not from the text of the source: active = normalized growth mostly below about 0.91 (no sharp cut-off); inconclusive = no clear call, values can overlap the other calls; inactive = mostly above about 0.92. This is one part of the list.

Assay: chemical genetic growth profiling, strain panel (AID 1159580);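 note: tested at 20 µM; growth read once vehicle control cultures reached saturation at 30 °C; 1 = growth at the plate median or of vehicle wells; lower values mean less growth of the strain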
Conditions: growth OD

Measured: normalized growth

c1ccc2c(CC3=NCCN3)cccc2c1
inactive: S. cerevisiae deletion strains, locus YJR075W, strain HOC1, active compounds read low 1 | S. cerevisiae deletion strains, locus YKL009W, strain mrt4, active compounds read low 1.01 | S. cerevisiae deletion strains, locus YKL068W, active compounds read low 1.01 | S. cerevisiae deletion strains, locus YKL085W, strain MDH1 (second series), active compounds read low 1.02 | S. cerevisiae deletion strains, locus YKL085W, strain MDH1, active compounds read low 1.02 | S. cerevisiae deletion strains, locus YKL160W, strain elf1, active compounds read low 0.984 | S. cerevisiae deletion strains, locus YKL190W, strain CNB1, active compounds read low 1 | S. cerevisiae deletion strains, locus YKR001C, strain vps1, active compounds read low 1.01 | S. cerevisiae deletion strains, locus YKR026C, strain gcn3, active compounds read low 0.984 | S. cerevisiae deletion strains, locus YKR091W, strain srl3, active compounds read low 0.98 | S. cerevisiae deletion strains, locus YLL001W, strain dnm1, active compounds read low 0.986 | S. cerevisiae deletion strains, locus YLL026W, active compounds read low 0.997 | S. cerevisiae deletion strains, locus YLL041C, strain sdh2, active compounds read low 0.972 | S. cerevisiae deletion strains, locus YLR027C, strain aat2, active compounds read low 0.973 | S. cerevisiae deletion strains, locus YLR039C, strain RIC1, active compounds read low 1.04 | S. cerevisiae deletion strains, locus YLR058C, strain SHM2, active compounds read low 1.01 | S. cerevisiae deletion strains, locus YLR102C, strain apc9, active compounds read low 1.02 | S. cerevisiae deletion strains, locus YLR113W, strain HOG1, active compounds read low 0.991 | S. cerevisiae deletion strains, locus YLR221C, strain rsa3, active compounds read low 0.995 | S. cerevisiae deletion strains, locus YLR258W, strain gsy2, active compounds read low 0.991 | S. cerevisiae deletion strains, locus YLR262C, strain YPT6 (second series), active compounds read low 0.97 | S. cerevisiae deletion strains, locus YLR262C, strain YPT6, active compounds read low 1.03 | S. cerevisiae deletion strains, locus YLR268W, strain sec22, active compounds read low 1.02 | S. cerevisiae deletion strains, locus YLR320W, strain mms22, active compounds read low 0.979 | S. cerevisiae deletion strains, locus YLR330W, strain CHS5, active compounds read low 1.01 | S. cerevisiae deletion strains, locus YLR342W, strain FKS1 (second series), active compounds read low 1.03 | S. cerevisiae deletion strains, locus YLR342W, strain FKS1, active compounds read low 0.971 | S. cerevisiae deletion strains, locus YLR357W, strain rsc2, active compounds read low 0.942 | S. cerevisiae deletion strains, locus YLR370C, strain arc18, active compounds read low 0.978 | S. cerevisiae deletion strains, locus YLR371W, strain rom2, active compounds read low 1.04 | S. cerevisiae deletion strains, locus YLR384C, strain iki3, active compounds read low 0.962 | S. cerevisiae deletion strains, locus YLR418C, strain cdc73, active compounds read low 1.02 | S. cerevisiae deletion strains, locus YML016C, strain PPZ1, active compounds read low 1.01 | S. cerevisiae deletion strains, locus YML032C, strain rad52, active compounds read low 1.03 | S. cerevisiae deletion strains, locus YML120C, strain ndi1, active compounds read low 0.977 | S. cerevisiae deletion strains, locus YML124C, strain tub3, active compounds read low 1.02 | S. cerevisiae deletion strains, locus YMR058W, strain fet3, active compounds read low 0.976 | S. cerevisiae deletion strains, locus YMR078C, strain ctf18, active compounds read low 1.02 | S. cerevisiae deletion strains, locus YMR125W, strain sto1, active compounds read low 0.938 | S. cerevisiae deletion strains, locus YMR129W, active compounds read low 0.96 | S. cerevisiae deletion strains, locus YMR205C, strain PFK2, active compounds read low 0.987 | S. cerevisiae deletion strains, locus YMR223W, strain ubp8, active compounds read low 1.01 | S. cerevisiae deletion strains, locus YMR231W, strain pep5, active compounds read low 0.981 | S. cerevisiae deletion strains, locus YMR263W, strain SAP30, active compounds read low 1 | S. cerevisiae deletion strains, locus YMR307W, strain GAS1, active compounds read low 1.01 | S. cerevisiae deletion strains, locus YNL067W, strain RPL9B, active compounds read low 1 | S. cerevisiae deletion strains, locus YNL071W, strain lat1, active compounds read low 0.961 | S. cerevisiae deletion strains, locus YNL128W, strain TEP1, active compounds read low 1.01 | S. cerevisiae deletion strains, locus YNL153C, strain GIM3, active compounds read low 1 | S. cerevisiae deletion strains, locus YNL183C, strain NPR1, active compounds read low 0.957 | S. cerevisiae deletion strains, locus YNL209W, strain ssb2, active compounds read low 0.968 | S. cerevisiae deletion strains, locus YNL233W, strain BNI4, active compounds read low 1.01 | S. cerevisiae deletion strains, locus YNL248C, strain rpa49, active compounds read low 0.963 | S. cerevisiae deletion strains, locus YNL250W, strain rad50, active compounds read low 1.02 | S. cerevisiae deletion strains, locus YNL271C, strain bni1, active compounds read low 1.02 | S. cerevisiae deletion strains, locus YNL298W, strain CLA4, active compounds read low 1.01 | S. cerevisiae deletion strains, locus YNL307C, strain MCK1, active compounds read low 1.03 | S. cerevisiae deletion strains, locus YNL322C, strain KRE1 (second series), active compounds read low 0.958 | S. cerevisiae deletion strains, locus YNL322C, strain KRE1, active compounds read low 1 | S. cerevisiae deletion strains, locus YNR049C, strain mso1, active compounds read low 0.982 | S. cerevisiae deletion strains, locus YNR052C, strain pop2, active compounds read low 1.02 | S. cerevisiae deletion strains, locus YOL006C, strain TOP1, active compounds read low 1.03 | S. cerevisiae deletion strains, locus YOL012C, strain htz1 0.662 | S. cerevisiae deletion strains, locus YOL147C, strain pex11, active compounds read low 1.02 | S. cerevisiae deletion strains, locus YOR001W, strain rrp6, active compounds read low 0.934 | S. cerevisiae deletion strains, locus YOR061W, strain CKA2, active compounds read low 1.01 | S. cerevisiae deletion strains, locus YOR069W, strain VPS5, active compounds read low 1 | S. cerevisiae deletion strains, locus YOR070C, strain gyp1, active compounds read low 1.01 | S. cerevisiae deletion strains, locus YOR080W, strain dia2, active compounds read low 0.965 | S. cerevisiae deletion strains, locus YOR083W, strain WHI5, active compounds read low 0.994 | S. cerevisiae deletion strains, locus YOR106W, strain vam3, active compounds read low 0.97 | S. cerevisiae deletion strains, locus YOR136W, strain idh2, active compounds read low 1.02 | S. cerevisiae deletion strains, locus YOR144C, strain elg1, active compounds read low 1.02 | S. cerevisiae deletion strains, locus YOR184W, strain ser1, active compounds read low 1.02 | S. cerevisiae deletion strains, locus YOR231W, strain MKK1, active compounds read low 1.02 | S. cerevisiae deletion strains, locus YOR265W, strain rbl2, active compounds read low 0.987 | S. cerevisiae deletion strains, locus YOR270C, strain vph1, active compounds read low 0.914 | S. cerevisiae deletion strains, locus YOR290C, strain snf2, active compounds read low 0.984 | S. cerevisiae deletion strains, locus YOR316C, strain cot1, active compounds read low 1.03 | S. cerevisiae deletion strains, locus YPL051W, strain arl3, active compounds read low 0.988 | S. cerevisiae deletion strains, locus YPL055C, strain LGE1, active compounds read low 1.02 | S. cerevisiae deletion strains, locus YPL078C, strain atp4, active compounds read low 0.981 | S. cerevisiae deletion strains, locus YPL106C, strain sse1, active compounds read low 0.968 | S. cerevisiae deletion strains, locus YPL240C, strain hsp82, active compounds read low 0.997 | S. cerevisiae deletion strains, locus YPL241C, strain CIN2, active compounds read low 1 | S. cerevisiae deletion strains, locus YPL256C, strain CLN2, active compounds read low 0.987 | S. cerevisiae deletion strains, locus YPR119W, strain clb2, active compounds read low 1.02 | S. cerevisiae deletion strains, locus YPR141C, strain kar3, active compounds read low 1.03 | S. cerevisiae deletion strains, locus YPR163C, strain tif3, active compounds read low 1.02 | S. cerevisiae deletion strains, locus YPR167C, strain met16, active compounds read low 1.02 | S. cerevisiae deletion strains, strain wtn01, active compounds read low 1.02 | S. cerevisiae strains, strain wild type, active compounds read low 1
